The values that follow come from PubChem BioAssay (NCI).

About 83,000 compounds went through this panel and 20% of them were active in at least one assay; those are over-represented in the sample as a whole.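 Compound tested at a single concentration for 48 hours in 96-well plates; a percent growth value below 10 was scored as active.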 Unmarked numbers belong to inactive results. Activity calls are given as the source filed them.

Assay in all cases: NCI-60 one-dose screen, 48 h (100 = growth as untreated, 0 = no growth, -100 = all killed)
For one experiment, the system named is HCT-15 colon. Particulars: 10 µM unless noted.
Another experiment concerns HT29 colon. Particulars: 10 µM unless noted.
Another experiment relates to SNB-19 CNS. The conditions noted are these: 10 µM unless noted.
For another experiment, the system named is U251 CNS. Particulars: 10 µM unless noted.
In a further experiment the test system is PC-3 prostate. The conditions noted are these: 10 µM unless noted.
The next experiment deals with UACC-62 melanoma. The conditions noted are these: 10 µM unless noted.
Another experiment concerns LOX IMVI melanoma. The conditions noted are these: 10 µM unless noted.
For a further experiment, the system named is SK-MEL-28 melanoma. Particulars: 10 µM unless noted.
For a further experiment, the system named is EKVX NSCLC. Particulars: 10 µM unless noted.
The subject of another experiment is SN12C renal. The conditions noted are these: 10 µM unless noted.
The test system of the next experiment is UO-31 renal. Particulars: 10 µM unless noted.
Another experiment concerns TK-10 renal. The conditions noted are these: 10 µM unless noted.
The subject of another experiment is ACHN renal. The conditions noted are these: 10 µM unless noted.
In the next experiment the test system is CAKI-1 renal. The conditions noted are these: 10 µM.
A further experiment concerns A498 renal. Particulars: 10 µM unless noted.
The next experiment has as its system CCRF-CEM leukemia. The conditions noted are these: 10 µM unless noted.
In the next experiment the test system is SK-MEL-2 melanoma. The conditions noted are these: 10 µM unless noted.
The next experiment has as its system MOLT-4 leukemia. Particulars: 10 µM unless noted.
Another experiment deals with SNB-75 CNS. Particulars: 10 µM unless noted.
A further experiment relates to SK-MEL-5 melanoma. The conditions noted are these: 10 µM unless noted.

In the case of `Cc1cc(=O)n2nc(-c3c[nH]c4ccccc34)sc2n1`, the growth was 93.5% in the experiment on HCT-15 colon; 107% in the experiment with HT29 colon; 97.3% with SNB-19 CNS; 94.2% in the experiment on U251 CNS; 98.3% in the experiment with PC-3 prostate; 92% in the experiment with UACC-62 melanoma. Also, the growth is 95.7% with LOX IMVI melanoma; 96.5% in the experiment with SK-MEL-28 melanoma; 95.3% in the experiment on EKVX NSCLC; 94.5% with SN12C renal; 82.1% in the experiment on UO-31 renal; 128% with TK-10 renal. Moreover, the growth with ACHN renal is 96.1%; in the experiment with CAKI-1 renal, 99.8%; in the experiment on A498 renal, 95.1%; in the experiment with CCRF-CEM leukemia, 115%.

In the case of `Oc1ccc(-c2nnc(SCc3ccc(O)c4ncccc34)n2-c2ccccc2)cc1`, the growth in the experiment with HCT-15 colon is 20.3%; in the experiment with HT29 colon it was 24.9%; in the experiment with SNB-19 CNS, 14.7%; with U251 CNS, 9.39% (active); with PC-3 prostate, 32.3%; in the experiment on UACC-62 melanoma it was -4.05% (active). Also, the growth with LOX IMVI melanoma is 5.09% (active); with SK-MEL-28 melanoma, 17%; with SK-MEL-2 melanoma, 38.1%; in the experiment on EKVX NSCLC it was 7.56% (active); with SN12C renal it was 18.7%; with UO-31 renal, -8.86% (active). In addition, the growth in the experiment with TK-10 renal is 34.3%; with ACHN renal, 8.27% (active); in the experiment with CAKI-1 renal, 16.1%; in the experiment with A498 renal, 16%; in the experiment on MOLT-4 leukemia, 12.5%.

For `CN(c1ccc(Cl)cc1)S(=O)(=O)c1ccc(-c2cnc(C3CC3)o2)cc1`, the growth in the experiment on HT29 colon was 15%; in the experiment with SNB-75 CNS it was 43%; with SNB-19 CNS, 44.4%; in the experiment with U251 CNS, 32.3%; with PC-3 prostate, 22.3%; in the experiment on SK-MEL-5 melanoma, 10.2%. The growth in the experiment with UACC-62 melanoma is 37.3%; with LOX IMVI melanoma it was 12.9%; in the experiment with SK-MEL-28 melanoma it was 65.2%; with SK-MEL-2 melanoma it was 63.7%; in the experiment on EKVX NSCLC it was 47%; in the experiment on SN12C renal, 29.8%. The growth with UO-31 renal was 47.3%; in the experiment with TK-10 renal, 75.8%; with ACHN renal it was 33.6%; in the experiment on CAKI-1 renal, 5.6% (active); in the experiment on A498 renal, 12.8%; in the experiment with CCRF-CEM leukemia, 17.1%. Besides, the growth with MOLT-4 leukemia is 16.8%.

In the case of `Cc1ccc(Nc2ncnc3c2c(C)nn3-c2ccc([N+](=O)[O-])cc2)cc1`, the growth in the experiment on HCT-15 colon was 82.5%; in the experiment on HT29 colon it was 80.3%; in the experiment on SNB-19 CNS, 88.8%; in the experiment on U251 CNS, 60.1%; in the experiment on PC-3 prostate, 78.4%; in the experiment with SK-MEL-5 melanoma it was 92.9%. The growth in the experiment on UACC-62 melanoma is 92.2%; in the experiment on SK-MEL-28 melanoma, 97.5%; with SK-MEL-2 melanoma it was 107%; in the experiment with EKVX NSCLC it was 67.8%; in the experiment on SN12C renal it was 90%; with UO-31 renal, 91.3%. Also, the growth with ACHN renal is 62.8%; in the experiment on CAKI-1 renal, 63.6%; with CCRF-CEM leukemia, 79.8%; in the experiment with MOLT-4 leukemia it was 87.3%.

Take `CN(C)C(=O)c1ccccc1-n1cnc2ccccc2c1=O`: the growth with HCT-15 colon is 97.5%; in the experiment with HT29 colon, 103%; in the experiment on SNB-19 CNS it was 95.2%; with U251 CNS it was 99.3%; in the experiment on PC-3 prostate, 97.2%; with SK-MEL-5 melanoma, 101%. The growth was 96.9% in the experiment with UACC-62 melanoma; 103% in the experiment with SK-MEL-28 melanoma; 107% with SK-MEL-2 melanoma; 101% with EKVX NSCLC; 92.7% in the experiment on SN12C renal; 92.8% with UO-31 renal. Also, the growth was 97.6% with TK-10 renal, 96.3% in the experiment on ACHN renal, 90.1% in the experiment on CAKI-1 renal and 102% in the experiment with MOLT-4 leukemia.

As to `O=C(Nc1cc(Cl)cc(Cl)c1)Nc1nc2ccc([N+](=O)[O-])cc2s1`, the growth was 2.76% (active) with HCT-15 colon; 5.08% (active) with HT29 colon; 21.3% with SNB-19 CNS; 6.61% (active) in the experiment with U251 CNS; 7.99% (active) in the experiment on PC-3 prostate; -76.5% (active) with SK-MEL-5 melanoma. For the same compound, the growth was -34.1% (active) in the experiment on UACC-62 melanoma; -2.55% (active) with SK-MEL-28 melanoma; -22.2% (active) in the experiment on SK-MEL-2 melanoma; 6.9% (active) in the experiment with EKVX NSCLC; 6.95% (active) with UO-31 renal; -1.5% (active) in the experiment on TK-10 renal. Besides, the growth was 3.76% (active) in the experiment on ACHN renal, 6.87% (active) in the experiment on CAKI-1 renal, 10.3% in the experiment with CCRF-CEM leukemia and 2.31% (active) with MOLT-4 leukemia.

For `O=C1[C@H]2Cc3c([nH]c4ccccc34)[C@H](c3ccc(Cl)cc3)N2C(=O)CN1C1CCN(Cc2c(Cl)cccc2Cl)CC1`, the growth was 39.5% in the experiment with HCT-15 colon; 18.2% in the experiment on HT29 colon; 80.6% with SNB-19 CNS; 69.5% in the experiment on U251 CNS; 49.3% in the experiment on PC-3 prostate; 88.8% with UACC-62 melanoma. Moreover, the growth is 15.3% with LOX IMVI melanoma; 98.8% in the experiment with SK-MEL-28 melanoma; 106% in the experiment on SK-MEL-2 melanoma; 74.5% in the experiment with EKVX NSCLC; 59.9% in the experiment on SN12C renal; 48.4% in the experiment on UO-31 renal. The growth in the experiment on TK-10 renal was 101%; in the experiment on ACHN renal, 72.9%; in the experiment on CAKI-1 renal, 41.9%; in the experiment on A498 renal, 101%; in the experiment with CCRF-CEM leukemia it was 53.4%; with MOLT-4 leukemia, 44%.

As to `COC[C@@]1(C)CC[C@]2(C)CC[C@]3(C)C(=CC[C@@H]4[C@@]5(C)CCCNC(C)(C)[C@@H]5CC[C@]43C)C2C1` (stereo partly specified), the growth in the experiment with HCT-15 colon is 16.1%; with HT29 colon it was 23.3%; in the experiment on SNB-19 CNS, 67.5%; with U251 CNS, 35.3%; in the experiment with SK-MEL-5 melanoma it was 87.7%; with UACC-62 melanoma it was 64.5%. Further, the growth is 12.6% in the experiment with LOX IMVI melanoma; 66.6% in the experiment on SK-MEL-28 melanoma; 78.1% in the experiment with SK-MEL-2 melanoma; 76.9% with EKVX NSCLC; 51.6% with SN12C renal; 90.4% with UO-31 renal. Moreover, the growth is 110% with TK-10 renal; 87.1% with ACHN renal; 71.7% with CAKI-1 renal; 47.7% in the experiment with CCRF-CEM leukemia; 34.1% in the experiment with MOLT-4 leukemia.

`CCOc1ccc2nc(NC(=O)Nc3ccccc3C)sc2c1`: the growth was 27% in the experiment with HCT-15 colon; 14.9% with HT29 colon; 53.8% in the experiment on SNB-19 CNS; 48.2% in the experiment on U251 CNS; 57.6% with PC-3 prostate; 59.6% in the experiment with SK-MEL-5 melanoma. The growth with UACC-62 melanoma was 47.2%; in the experiment with SK-MEL-28 melanoma, 54.1%; in the experiment with SK-MEL-2 melanoma, 48.5%; with EKVX NSCLC it was 72%; with UO-31 renal, 66.3%; with TK-10 renal, 64.5%. The growth with ACHN renal is 67%; in the experiment with CAKI-1 renal, 60.9%; in the experiment on CCRF-CEM leukemia, 47.7%; in the experiment with MOLT-4 leukemia it was 34.5%.
